PubChem BioAssay (NCI)
The panel holds about 83,000 compounds, 20% with a hit somewhere; the sample as a whole holds those more often.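 How to read the values: 0–100, growth inhibition (40 = 60% inhibited); 0, no net growth; -100 to 0, cell death (-40 = 40% of starting cells died; -100 = all dead).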 Calls of active or inactive are those of the source. Rule for the calls: active = growth percent below 10; inactive = the rest.

Experiments:
Experiment in all cases: NCI-60 one-dose screen, 48 h (100 = growth as untreated, 0 = no growth, -100 = all killed)
Settings in all cases: 10 µM unless noted
RPMI-8226 leukemia = test system: RPMI-8226 leukemia
OVCAR-8 ovarian = test system: OVCAR-8 ovarian
OVCAR-5 ovarian = test system: OVCAR-5 ovarian
OVCAR-4 ovarian = test system: OVCAR-4 ovarian
SK-OV-3 ovarian = test system: SK-OV-3 ovarian
IGROV1 ovarian = test system: IGROV1 ovarian
OVCAR-3 ovarian = test system: OVCAR-3 ovarian
HS 578T breast = test system: HS 578T breast
NCI/ADR-RES ovarian = test system: NCI/ADR-RES ovarian

Measured: growth

CC(=O)N1N=C(CCC(=O)c2nc3ccc([N+](=O)[O-])cc3[nH]2)OC1c1ccc(O)cc1 (configuration not stated)
inactive: RPMI-8226 leukemia 120% | OVCAR-8 ovarian 105% | OVCAR-5 ovarian 104% | OVCAR-4 ovarian 109% | SK-OV-3 ovarian 75.3% | IGROV1 ovarian 103% | OVCAR-3 ovarian 103% | HS 578T breast 104% | NCI/ADR-RES ovarian 99.9%

C[C@H]1C=C(C[C@@H](O)CC#CC#CCCCCC[C@@H](O)[C@H]2CCC(=O)O2)C(=O)O1
inactive: RPMI-8226 leukemia 114% | OVCAR-8 ovarian 110% | OVCAR-5 ovarian 95.6% | OVCAR-4 ovarian 105% | SK-OV-3 ovarian 95.5% | IGROV1 ovarian 54.1% | HS 578T breast 117% | NCI/ADR-RES ovarian 95.5%

CCOC(=O)c1noc2c1CCc1c-2cn(Cc2ccc(OC)cc2)c1-c1cc(OC)c(OC)c(OC)c1
inactive: RPMI-8226 leukemia 24.7% | OVCAR-8 ovarian 32.6% | OVCAR-5 ovarian 71.2% | OVCAR-4 ovarian 63.2% | SK-OV-3 ovarian 65.3% | IGROV1 ovarian 33.2% | NCI/ADR-RES ovarian 21.9%
active: OVCAR-3 ovarian 3.47% | HS 578T breast 8.37%

CCn1c(SCC(=O)c2ccc(Br)cc2)nnc1-c1cc2c([nH]c3ccccc32)c(-c2cccc(O)c2)n1
inactive: RPMI-8226 leukemia 69.4% | OVCAR-8 ovarian 77.5% | OVCAR-5 ovarian 95.1% | OVCAR-4 ovarian 71.4% | SK-OV-3 ovarian 86.7% | IGROV1 ovarian 88.5% | OVCAR-3 ovarian 80.4% | HS 578T breast 73.7% | NCI/ADR-RES ovarian 81.1%

CCCCCC/C=N/Nc1ccc([N+](=O)[O-])cn1
inactive: RPMI-8226 leukemia 105% | OVCAR-8 ovarian 110% | OVCAR-5 ovarian 100% | OVCAR-4 ovarian 118% | SK-OV-3 ovarian 81.1% | IGROV1 ovarian 105% | OVCAR-3 ovarian 103% | HS 578T breast 108% | NCI/ADR-RES ovarian 102%

CC(=O)O[C@@H]1[C@@H](OC(C)=O)[C@H](OC(C)=O)CO[C@H]1Nc1cccc2ccccc12
inactive: RPMI-8226 leukemia 87.9% | OVCAR-8 ovarian 102% | OVCAR-5 ovarian 100% | OVCAR-4 ovarian 103% | SK-OV-3 ovarian 105% | IGROV1 ovarian 97.9% | OVCAR-3 ovarian 95.7% | HS 578T breast 96.3% | NCI/ADR-RES ovarian 95.9%

COc1cc(Cn2cc3c(c2)-c2onc(CO)c2CC3)cc(OC)c1OC
inactive: RPMI-8226 leukemia 79.1% | OVCAR-8 ovarian 98.7% | OVCAR-5 ovarian 103% | OVCAR-4 ovarian 98% | SK-OV-3 ovarian 112% | IGROV1 ovarian 96.6% | OVCAR-3 ovarian 99.4% | HS 578T breast 80.3% | NCI/ADR-RES ovarian 93.8%

Cc1ccc2[nH]c3nc4cccnc4c(C)c3c2c1
inactive: RPMI-8226 leukemia 69.6% | OVCAR-8 ovarian 88.3% | OVCAR-5 ovarian 59.6% | OVCAR-4 ovarian 87.1% | SK-OV-3 ovarian 88% | IGROV1 ovarian 85.8% | OVCAR-3 ovarian 99.8% | HS 578T breast 93.2% | NCI/ADR-RES ovarian 83.2%

O=C(O)c1ccc(-c2nn(-c3ccc(C(=O)O)cc3)cc2/C=N/Nc2c(F)c(F)cc(F)c2F)cc1
inactive: RPMI-8226 leukemia 103% | OVCAR-8 ovarian 108% | OVCAR-5 ovarian 101% | OVCAR-4 ovarian 111% | SK-OV-3 ovarian 97.9% | IGROV1 ovarian 108% | OVCAR-3 ovarian 104% | HS 578T breast 112% | NCI/ADR-RES ovarian 105%

O=C(Nc1ccc(-n2cc(-c3ccncc3)c(-c3ccc(O)c(Cl)c3)n2)cc1)c1ccc(Cl)c(C(F)(F)F)c1
inactive: OVCAR-8 ovarian 17.8% | OVCAR-5 ovarian 61.6% | OVCAR-4 ovarian 62.6% | SK-OV-3 ovarian 56% | IGROV1 ovarian 52.9% | NCI/ADR-RES ovarian 18.5%
active: RPMI-8226 leukemia -26.9% | OVCAR-3 ovarian 4.18%

O=C1CCC(=O)N1C1CCCCC1
inactive: RPMI-8226 leukemia 109% | OVCAR-8 ovarian 112% | OVCAR-5 ovarian 109% | OVCAR-4 ovarian 104% | SK-OV-3 ovarian 103% | IGROV1 ovarian 91.9% | OVCAR-3 ovarian 102% | HS 578T breast 97.5% | NCI/ADR-RES ovarian 102%

CCCOC(=O)c1ccc([N+](=O)[O-])o1
inactive: RPMI-8226 leukemia 97.5% | OVCAR-8 ovarian 109% | OVCAR-5 ovarian 99.5% | OVCAR-4 ovarian 95.1% | SK-OV-3 ovarian 113% | IGROV1 ovarian 102% | OVCAR-3 ovarian 123% | NCI/ADR-RES ovarian 104%

S=c1ssnc1-c1ccccn1
inactive: RPMI-8226 leukemia 10.2% | OVCAR-8 ovarian 54.9% | OVCAR-5 ovarian 70.1% | OVCAR-4 ovarian 56.1% | SK-OV-3 ovarian 67.8% | IGROV1 ovarian 15.2% | NCI/ADR-RES ovarian 48.4%
active: HS 578T breast -7.73%

CCc1c2cc(Cl)ccc2n2cc(Cc3ccccc3)[nH]c(=O)c12
inactive: RPMI-8226 leukemia 110% | OVCAR-8 ovarian 99.1% | OVCAR-5 ovarian 93.9% | OVCAR-4 ovarian 102% | SK-OV-3 ovarian 103% | IGROV1 ovarian 90.5% | OVCAR-3 ovarian 99.2% | HS 578T breast 87.4% | NCI/ADR-RES ovarian 100%

Clc1ccc2c(c1)nnn1c3ncccc3c(Br)c21
inactive: RPMI-8226 leukemia 83.2% | OVCAR-8 ovarian 71.9% | OVCAR-5 ovarian 101% | OVCAR-4 ovarian 77.1% | SK-OV-3 ovarian 51.3% | OVCAR-3 ovarian 70.8% | HS 578T breast 16.7% | NCI/ADR-RES ovarian 85.8%

CC1(C)Cc2c(Br)c(Br)c(Br)c(OCC(O)CN3CCN(c4ccccn4)CC3)c2O1 (configuration not stated)
active: IGROV1 ovarian -11.7%
inactive: RPMI-8226 leukemia 52.1% | OVCAR-8 ovarian 88.6% | OVCAR-5 ovarian 102% | OVCAR-4 ovarian 112% | SK-OV-3 ovarian 102% | NCI/ADR-RES ovarian 75.3%

CC1=C[S+](c2ccccc2)c2cccc3cc4ccccc4c1c23 (configuration not stated)
inactive: OVCAR-4 ovarian 17.4% | HS 578T breast 69.5% | NCI/ADR-RES ovarian 27%
active: RPMI-8226 leukemia -32.5% | OVCAR-8 ovarian -9.27% | OVCAR-5 ovarian -32.7% | SK-OV-3 ovarian 0.639% | OVCAR-3 ovarian -82.9%

CCOC(=O)C1=C(N)Oc2cc(OC)ccc2C1c1ccc(F)c(F)c1 (configuration not stated)
active: RPMI-8226 leukemia 6.63%
inactive: OVCAR-8 ovarian 36% | OVCAR-5 ovarian 56.9% | SK-OV-3 ovarian 22.8% | IGROV1 ovarian 54.1% | OVCAR-3 ovarian 17.7% | HS 578T breast 28.4% | NCI/ADR-RES ovarian 25.5%

Cn1c(I)c(C#C[Si](C)(C)C)c(=O)[nH]c1=O
active: OVCAR-8 ovarian -11.7% | OVCAR-4 ovarian -65% | OVCAR-3 ovarian -54.1%
inactive: RPMI-8226 leukemia 46.5% | OVCAR-5 ovarian 77.7% | SK-OV-3 ovarian 110% | HS 578T breast 10.6% | NCI/ADR-RES ovarian 83.3%

Cc1cccc(NC(=O)CCc2ccc(N3C(N)=NC(N)=NC3(C)C)cc2)c1
inactive: RPMI-8226 leukemia 32% | OVCAR-8 ovarian 47.7% | OVCAR-5 ovarian 46.7% | OVCAR-4 ovarian 51.7% | SK-OV-3 ovarian 60.3% | OVCAR-3 ovarian 65.6% | HS 578T breast 91.4% | NCI/ADR-RES ovarian 95.6%

COc1ccc2c(c1)C(=O)/C(=C/c1ccc(OCC(=O)c3ccc(Cl)cc3)cc1)O2
inactive: RPMI-8226 leukemia 58.9% | OVCAR-8 ovarian 84.9% | OVCAR-5 ovarian 105% | OVCAR-4 ovarian 78.4% | SK-OV-3 ovarian 98.8% | OVCAR-3 ovarian 83.7% | HS 578T breast 115% | NCI/ADR-RES ovarian 98.8%

COC(=O)c1oc2c(C(C)=O)c(OCCN3CCCCC3)ccc2c1C
active: IGROV1 ovarian -8.51%
inactive: RPMI-8226 leukemia 97.6% | OVCAR-8 ovarian 107% | OVCAR-5 ovarian 107% | OVCAR-4 ovarian 161% | SK-OV-3 ovarian 107% | HS 578T breast 107% | NCI/ADR-RES ovarian 95.5%

Cn1cnc([N+](=O)[O-])c1N1c2ccncc2Sc2ccncc21
inactive: RPMI-8226 leukemia 85.8% | OVCAR-8 ovarian 83.4% | OVCAR-5 ovarian 99.7% | OVCAR-4 ovarian 179% | SK-OV-3 ovarian 92.2% | OVCAR-3 ovarian 92.7% | HS 578T breast 98.2% | NCI/ADR-RES ovarian 97.1%

CCCN1C(=O)CSC1=Nc1ccc2cc3ccc(N=C4SCC(=O)N4CCC)cc3nc2c1
active: RPMI-8226 leukemia 1.65%
inactive: OVCAR-8 ovarian 37.2% | OVCAR-5 ovarian 89.2% | OVCAR-4 ovarian 15.3% | SK-OV-3 ovarian 74.5% | OVCAR-3 ovarian 51% | HS 578T breast 31.6%

CN(C)C(=O)Nc1nc2cc(Cl)c(Cl)cc2[nH]1
active: RPMI-8226 leukemia -15.7% | OVCAR-3 ovarian -49.9% | NCI/ADR-RES ovarian 3.19%
inactive: OVCAR-8 ovarian 13.6% | OVCAR-5 ovarian 40.3% | OVCAR-4 ovarian 33.9% | SK-OV-3 ovarian 20.1% | HS 578T breast 50.8%

Cc1cc2c(cc1C)N(C(=O)CCl)CCN2C(=O)CCl
inactive: SK-OV-3 ovarian 53%
active: RPMI-8226 leukemia -41.9% | OVCAR-8 ovarian -4.44% | OVCAR-5 ovarian -74.4% | IGROV1 ovarian -61.8% | OVCAR-3 ovarian -95.8% | NCI/ADR-RES ovarian -49.7%

Cc1cc(NCCN(C(C)C)C(C)C)nc(/N=C(\N)Nc2ccc(Cl)c(C(F)(F)F)c2)n1
active: RPMI-8226 leukemia -65.7% | OVCAR-8 ovarian -79.2% | OVCAR-5 ovarian -55.5% | OVCAR-4 ovarian -68.2% | SK-OV-3 ovarian -82% | OVCAR-3 ovarian -73.6% | HS 578T breast -48.5%

Cc1cn(C2CC(F)C(CO)O2)c(=O)[nH]c1=O (configuration not stated)
inactive: RPMI-8226 leukemia 82.5% | OVCAR-8 ovarian 90.4% | OVCAR-5 ovarian 94.4% | OVCAR-4 ovarian 93.1% | SK-OV-3 ovarian 93.1% | OVCAR-3 ovarian 137% | HS 578T breast 133% | NCI/ADR-RES ovarian 86.5%

CC1(C)N=C(N)N=C(N)N1c1cccc(CCCCc2ccccc2)c1
inactive: OVCAR-5 ovarian 38.5% | SK-OV-3 ovarian 30.3% | HS 578T breast 66.5% | NCI/ADR-RES ovarian 90.3%
active: RPMI-8226 leukemia -50% | OVCAR-8 ovarian 0.546% | OVCAR-4 ovarian 7.12% | OVCAR-3 ovarian -16.8%

CCC(C)Nc1ccc(N)cc1 (configuration not stated)
active: RPMI-8226 leukemia -25.4% | OVCAR-4 ovarian -4.82% | OVCAR-3 ovarian -42.9%
inactive: OVCAR-5 ovarian 74% | SK-OV-3 ovarian 38.5% | HS 578T breast 78.9% | NCI/ADR-RES ovarian 70.6%

CCC1CN2C(=N1)c1ccccc1-c1cc(Cl)ccc12 (configuration not stated)
active: RPMI-8226 leukemia -9.43% | OVCAR-8 ovarian -5.17%
inactive: OVCAR-5 ovarian 35.6% | OVCAR-4 ovarian 26.6% | SK-OV-3 ovarian 29.6% | OVCAR-3 ovarian 20.4% | NCI/ADR-RES ovarian 21.3%

NC(CSC(c1ccccc1)(c1ccccc1)c1ccc(F)cc1)C(=O)O (configuration not stated)
active: RPMI-8226 leukemia -25.9% | OVCAR-3 ovarian -39.5%
inactive: OVCAR-8 ovarian 11.1% | OVCAR-5 ovarian 34.9% | OVCAR-4 ovarian 48.8% | SK-OV-3 ovarian 34.3% | HS 578T breast 16.9%

FC(F)(F)c1cn(CCN2CCOCC2)c2ncnc(Cl)c12
inactive: RPMI-8226 leukemia 99% | OVCAR-8 ovarian 18.7% | OVCAR-5 ovarian 106% | SK-OV-3 ovarian 101% | IGROV1 ovarian 13.4% | OVCAR-3 ovarian 63.3% | HS 578T breast 81.9% | NCI/ADR-RES ovarian 92.8%
